These results are taken from PubChem BioAssay (EPA / NIEHS).

Inconclusive results are not listed. Activity calls are given as the source filed them. The calls were made as follows: active = hit-call score of the fitted dose curve at least 0.9, where 1 is the maximum; inconclusive = response in the unintended direction; inactive = score below 0.9.

human Casein Kinase 2- alpha 2 beta 2 (CK2a2b2), CSNK2A1 (gene 1457), sequence (P68400 whole entry, looked up): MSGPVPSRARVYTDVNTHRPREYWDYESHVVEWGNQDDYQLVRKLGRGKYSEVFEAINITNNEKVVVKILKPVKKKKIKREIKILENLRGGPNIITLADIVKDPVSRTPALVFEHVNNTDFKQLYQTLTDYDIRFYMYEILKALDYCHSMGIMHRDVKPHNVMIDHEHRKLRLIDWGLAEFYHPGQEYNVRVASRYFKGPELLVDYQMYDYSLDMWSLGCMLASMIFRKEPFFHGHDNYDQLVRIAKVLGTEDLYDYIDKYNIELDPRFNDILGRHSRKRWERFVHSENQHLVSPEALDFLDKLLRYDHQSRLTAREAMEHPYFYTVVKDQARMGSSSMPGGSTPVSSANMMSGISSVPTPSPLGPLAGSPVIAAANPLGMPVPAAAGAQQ
human Beta-secretase (BACE), BACE1 (gene 23621), sequence (P56817 whole entry, looked up): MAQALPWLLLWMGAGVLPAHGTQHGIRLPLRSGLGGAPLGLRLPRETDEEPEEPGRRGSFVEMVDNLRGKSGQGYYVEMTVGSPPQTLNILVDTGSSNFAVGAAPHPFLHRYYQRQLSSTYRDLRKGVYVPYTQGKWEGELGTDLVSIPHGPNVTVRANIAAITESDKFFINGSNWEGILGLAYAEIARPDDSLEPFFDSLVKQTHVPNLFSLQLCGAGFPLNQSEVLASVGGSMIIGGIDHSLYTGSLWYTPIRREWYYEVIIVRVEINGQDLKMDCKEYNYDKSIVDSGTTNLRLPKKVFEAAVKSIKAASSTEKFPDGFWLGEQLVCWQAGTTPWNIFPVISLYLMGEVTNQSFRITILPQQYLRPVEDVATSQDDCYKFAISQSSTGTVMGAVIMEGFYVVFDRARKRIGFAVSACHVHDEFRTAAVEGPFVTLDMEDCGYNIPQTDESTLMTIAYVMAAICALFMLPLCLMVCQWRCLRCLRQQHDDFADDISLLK
human AKT serine/threonine Kinase 1 (AKT1), AKT1 (gene 207), sequence (P31749 whole entry, looked up): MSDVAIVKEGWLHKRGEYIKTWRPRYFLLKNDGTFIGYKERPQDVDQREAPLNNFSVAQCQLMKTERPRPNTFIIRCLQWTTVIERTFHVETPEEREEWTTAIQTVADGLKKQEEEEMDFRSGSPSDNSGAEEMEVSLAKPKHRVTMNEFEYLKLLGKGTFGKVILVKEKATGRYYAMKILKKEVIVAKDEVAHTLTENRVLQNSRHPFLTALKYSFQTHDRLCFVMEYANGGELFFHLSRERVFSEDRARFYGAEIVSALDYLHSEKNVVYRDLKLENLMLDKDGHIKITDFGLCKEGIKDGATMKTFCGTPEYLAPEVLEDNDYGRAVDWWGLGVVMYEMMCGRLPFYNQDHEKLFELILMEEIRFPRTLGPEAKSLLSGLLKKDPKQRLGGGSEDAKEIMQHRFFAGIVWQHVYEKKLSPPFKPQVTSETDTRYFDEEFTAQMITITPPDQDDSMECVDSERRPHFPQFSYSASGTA
human Caspase 8 (CASP8), CASP8 (gene 841), sequence (Q14790 whole entry, looked up): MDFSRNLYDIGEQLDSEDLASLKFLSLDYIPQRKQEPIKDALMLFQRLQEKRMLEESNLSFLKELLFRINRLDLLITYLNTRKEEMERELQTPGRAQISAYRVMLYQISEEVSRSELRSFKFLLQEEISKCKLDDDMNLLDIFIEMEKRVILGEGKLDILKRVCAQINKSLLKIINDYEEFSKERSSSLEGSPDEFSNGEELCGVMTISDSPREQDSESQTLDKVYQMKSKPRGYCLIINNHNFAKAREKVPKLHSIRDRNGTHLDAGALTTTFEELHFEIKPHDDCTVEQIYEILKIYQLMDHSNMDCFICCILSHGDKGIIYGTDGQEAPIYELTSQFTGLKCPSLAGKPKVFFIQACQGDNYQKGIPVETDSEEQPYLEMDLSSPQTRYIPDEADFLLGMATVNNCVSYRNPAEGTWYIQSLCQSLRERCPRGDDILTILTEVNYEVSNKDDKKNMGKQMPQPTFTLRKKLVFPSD
human AKT serine/threonine Kinase 2 (AKT2), AKT2 (gene 208), sequence (P31751 whole entry, looked up): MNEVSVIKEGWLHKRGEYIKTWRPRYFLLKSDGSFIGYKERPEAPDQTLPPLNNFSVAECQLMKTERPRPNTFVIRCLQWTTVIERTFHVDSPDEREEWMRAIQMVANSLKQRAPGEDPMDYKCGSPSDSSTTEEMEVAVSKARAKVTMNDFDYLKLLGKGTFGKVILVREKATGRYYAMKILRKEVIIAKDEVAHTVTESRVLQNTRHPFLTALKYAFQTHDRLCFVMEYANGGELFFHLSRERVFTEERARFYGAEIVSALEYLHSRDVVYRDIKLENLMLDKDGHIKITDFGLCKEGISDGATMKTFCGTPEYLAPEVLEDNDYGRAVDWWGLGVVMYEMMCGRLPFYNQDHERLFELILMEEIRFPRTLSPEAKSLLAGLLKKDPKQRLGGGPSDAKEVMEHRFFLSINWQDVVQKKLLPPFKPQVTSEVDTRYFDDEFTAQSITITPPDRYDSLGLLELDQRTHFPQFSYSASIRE
human Caspase 2 (CASP2), CASP2 (gene 835), sequence (P42575 whole entry, looked up): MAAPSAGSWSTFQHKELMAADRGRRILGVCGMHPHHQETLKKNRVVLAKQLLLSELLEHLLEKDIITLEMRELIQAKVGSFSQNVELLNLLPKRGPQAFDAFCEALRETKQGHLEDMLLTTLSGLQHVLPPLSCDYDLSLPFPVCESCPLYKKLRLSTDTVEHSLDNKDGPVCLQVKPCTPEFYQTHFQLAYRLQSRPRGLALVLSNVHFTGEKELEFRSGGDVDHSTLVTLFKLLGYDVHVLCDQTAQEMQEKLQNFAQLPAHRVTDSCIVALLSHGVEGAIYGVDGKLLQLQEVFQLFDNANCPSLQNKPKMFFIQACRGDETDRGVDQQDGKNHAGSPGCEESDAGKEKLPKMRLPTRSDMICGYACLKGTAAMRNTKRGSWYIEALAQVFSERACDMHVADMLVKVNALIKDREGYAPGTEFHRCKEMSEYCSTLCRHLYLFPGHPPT

The first assay concerns the target human Caspase 2 (CASP2), CASP2 (gene 835) (UniProt P42575). The assay can be described thus: NVS_ENZ_hCASP2: NovaScreen (NVS) Enzymatic Assay for human Caspase 2 (CASP2) (AID 2283135). Summed up:
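Single-point duplicate testing at 25 uM preceded concentration series topping at 50 uM. Activity of the recombinant E. coli-derived protease was followed by fluorescent substrate cleavage 1 h post-dosing, relative to DMSO.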
Take `CC(C)N1C(=O)N(c2ccccc2)CSC1=NC(C)(C)C`: the outcome was inactive.
Still for that read-out and setting: the result for `O=C1C2CC=CCC2C(=O)N1SC(Cl)(Cl)Cl` (stereo not given) reads “inactive”.
The same measure, in the same setting: the result for `CN/C(=N\[N+](=O)[O-])NCc1cnc(Cl)s1` reads “inactive”; that for `CCNC(=O)NC(=O)C(C#N)=NOC`, “inactive”.

The next assay has as its target human AKT serine/threonine Kinase 1 (AKT1), AKT1 (gene 207) (UniProt P31749). The assay can be described thus: NVS_ENZ_hAKT1: NovaScreen (NVS) Enzymatic Assay for human AKT serine/threonine Kinase 1 (AKT1) (AID 2283138). In a few lines: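 Compounds were first tested in duplicate at 25 uM, and those passing a threshold such as 30% inhibition were run in concentration-response to a maximum of 50 uM. Enzyme activity was measured after 1 h by fluorescence following substrate/product mobility-shift separation.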
On to `Nc1c(Cl)c(Cl)nc(C(=O)O)c1Cl`, for which the result was inactive.
The same measure, in the same setting: the result for `N#Cc1c(Cl)cccc1Cl` reads “inactive”; that for `O=c1n(Cl)c(=O)n(Cl)c(=O)n1Cl`, “inactive”; that for `CCOc1nc(F)cc2nc(S(=O)(=O)Nc3c(Cl)cccc3Cl)nn12`, “inactive”.

Another assay has as its target human Beta-secretase (BACE), BACE1 (gene 23621) (UniProt P56817). Description: NVS_ENZ_hBACE: NovaScreen (NVS) Enzymatic Assay for human Beta-secretase (BACE) (AID 2283140).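 Also: hits are inhibitors that reduce fluorescent substrate signal versus DMSO.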 Summed up:
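Fluorescence intensity read-out of protease activity defines this endpoint; signal loss relative to DMSO baseline marks inhibition. Recombinant enzyme from SF9 cells, cell-free format, 1 h exposure. Single-concentration duplicate screen (25 uM) precedes concentration-series follow-up.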
What is called AC50 is the concentration at which the activity in the assay is half-maximal. In the case of `CC1(C)C(C(=O)OC(C#N)c2cccc(Oc3ccccc3)c2)C1(C)C` (stereo not given), the AC50 was 2.8 µM (active).
With `CC(C)=CC1C(C(=O)OCc2coc(Cc3ccccc3)c2)C1(C)C` (stereo not given), the AC50 was 40.5 µM (active).
As to `Cc1c(COC(=O)[C@@H]2[C@H](/C=C(\Cl)C(F)(F)F)C2(C)C)cccc1-c1ccccc1`, the call was inactive.
Turning to `CC1(C)C(C=C(Cl)Cl)C1C(=O)OC(C#N)c1cccc(Oc2ccccc2)c1` (stereo not given), the call was inactive.
Take `CCCCOCN(C(=O)CCl)c1c(CC)cccc1CC`: the half-maximal activity concentration (AC50) is 9.39 µM (active).
For the molecule `COC(=O)c1c(C(F)F)nc(C(F)(F)F)c(C2=NCCS2)c1CC(C)C`, the AC50 is 8.78 µM (active).
For the molecule `COC(=O)N(C(=O)N1CO[C@@]2(C(=O)OC)Cc3cc(Cl)ccc3C2=N1)c1ccc(OC(F)(F)F)cc1`, the molecule was classed as inactive.

A further assay addresses human AKT serine/threonine Kinase 2 (AKT2), AKT2 (gene 208) (UniProt P31751). The assay can be described thus: NVS_ENZ_hAKT2: NovaScreen (NVS) Enzymatic Assay for human AKT serine/threonine Kinase 2 (AKT2) (AID 2283141). In a few lines:
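Cell-free fluorescence/electrophoretic mobility shift readout of recombinant human AKT2 activity, 1 h after chemical dosing. Duplicate primary screen at 25 uM, then singleton concentration-response up to 50 uM; loss of signal versus DMSO baseline.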
On to `Nc1c(Cl)c(Cl)nc(C(=O)O)c1Cl`, for which the molecule was called inactive.
`CS(=O)(=O)c1cc(C(F)(F)F)ccc1C(=O)c1cnoc1C1CC1`: the outcome was inactive.
On to `O=c1n(Cl)c(=O)n(Cl)c(=O)n1Cl`, for which the outcome was inactive.
Still for that read-out and setting: the result for `CCCC(=NOCC)C1=C(O)CC(CC(C)SCC)CC1=O` (stereo not given) reads “inactive”.

A further assay has as its target human Caspase 8 (CASP8), CASP8 (gene 841) (UniProt Q14790). The assay can be described thus: NVS_ENZ_hCASP8: NovaScreen (NVS) Enzymatic Assay for human Caspase 8 (CASP8) (AID 2283146). Here is the method: NVS_ENZ_hCASP8 is a biochemical, single-readout assay that uses extracted gene-proteins from E. coli in a cell-free assay. Measurements were taken 1 hour after chemical dosing in a 96-well plate.NVS_ENZ_hCASP8 is one of one assay component(s) measured or calculated from the NVS_ENZ_hCASP8 assay. It is designed to make measurements of enzyme activity, a form of enzyme reporter, as detected with fluorescence intensity signals by Fluorescence technology.Data from the assay component NVS_ENZ_hCASP8 was analyzed into 1 assay endpoint. This assay endpoint, NVS_ENZ_hCASP8, was analyzed in the positive analysis fitting direction relative to DMSO as the negative control and baseline of activity. Using a type of enzyme reporter, loss-of-signal activity can be used to understand changes in the enzymatic activity as they relate to the gene CASP8. Furthermore, this assay endpoint can be referred to as a primary readout, because this assay has produced multiple assay endpoints where this one serves a enzymatic activity function. To generalize the intended target to other relatable targets, this assay endpoint is annotated to the protease intended target family, where the subfamily is cysteine protease.
Binding assays used specific radioligands (tritiated, iodinated) with non-radioactive competitive displacement ligands in agonist or antagonist protocols (as indicated) and various reference compounds and inhibitors to titrate specific binding to receptors and transporters. Most enzyme assays (CYPs, kinases, phosphatases, proteases, HDACs) used recombinant protein and specific substrates (fluorescence mostly, some colorimetric and radioactive) and inhibitors, followed by a biochemical separation of substrate and product. All assays for the biochemical HTS were initially run in duplicate at a single concentration (10 uM for CYP450 assays and 25 uM for all others). […] Each assay was run with positive and negative controls, and concurrent controls on every plate. […]
`CCOC(=O)C(C)OC(=O)c1cc(Oc2ccc(C(F)(F)F)cc2Cl)ccc1[N+](=O)[O-]` (stereo not given): the molecule was called inactive.
On the same count and under the same terms, the result for `Nc1c(Cl)c(F)nc(OCC(=O)O)c1Cl` reads “inactive”; that for `CCSC(=O)N1CCCCCC1`, “inactive”.

Another assay deals with human Casein Kinase 2- alpha 2 beta 2 (CK2a2b2), CSNK2A1 (gene 1457) (UniProt P68400). Description: NVS_ENZ_hCK2a2b2: NovaScreen (NVS) Enzymatic Assay for human Casein Kinase 2- alpha 2 beta 2 (CK2a2b2) (AID 2283147). Here is the method:
NVS_ENZ_hCK2a2b2 is a biochemical, single-readout assay that uses extracted gene-proteins in a cell-free assay. Measurements were taken 1 hour after chemical dosing in a 384-well plate.NVS_ENZ_hCK2a2b2 is one of one assay component(s) measured or calculated from the NVS_ENZ_hCK2a2b2 assay. It is designed to make measurements of enzyme activity, a form of enzyme reporter, as detected with fluorescence intensity signals by Fluorescence and electrophoretic mobility shift technology.Data from the assay component NVS_ENZ_hCK2a2b2 was analyzed into 1 assay endpoint. This assay endpoint, NVS_ENZ_hCK2a2b2, was analyzed in the positive analysis fitting direction relative to DMSO as the negative control and baseline of activity. Using a type of enzyme reporter, loss-of-signal activity can be used to understand changes in the enzymatic activity as they relate to the gene CSNK2A1. Furthermore, this assay endpoint can be referred to as a primary readout, because this assay has produced multiple assay endpoints where this one serves a enzymatic activity function. To generalize the intended target to other relatable targets, this assay endpoint is annotated to the kinase intended target family, where the subfamily is serine/threonine kinase.
Binding assays used specific radioligands (tritiated, iodinated) with non-radioactive competitive displacement ligands in agonist or antagonist protocols (as indicated) and various reference compounds and inhibitors to titrate specific binding to receptors and transporters. Most enzyme assays (CYPs, kinases, phosphatases, proteases, HDACs) used recombinant protein and specific substrates (fluorescence mostly, some colorimetric and radioactive) and inhibitors, followed by a biochemical separation of substrate and product. All assays for the biochemical HTS were initially run in duplicate at a single concentration (10 uM for CYP450 assays and 25 uM for all others). […]
Turning to `Clc1nc(Cl)nc(Nc2ccccc2Cl)n1`, the AC50 is 15.8 µM (active).
As for `CS(=O)(=O)c1ccc(C(=O)C2C(=O)CCCC2=O)c([N+](=O)[O-])c1`, the AC50 is 8.29 µM (active).
Take `Nc1c(Cl)c(F)nc(OCC(=O)O)c1Cl`: the AC50 is 18.8 µM (active).
